Our source for the Potency and activity change, negative = inhibition values is PubChem BioAssay (NCATS).

Structures are written as SMILES. Inconclusive results are not listed. A call without a number means that no potency is given here. Active and inactive are the calls of the source. The call rests on the fitted dose curve; in most records, active means well fitted inhibition curve with a large enough effect; inconclusive means small, poorly fitted or top-dose-only effect; inactive means no such curve, though single readings can be large or run the other way.

Chain of Rap guanine nucleotide exchange factor 3 (Homo sapiens) (O95398 whole entry, looked up): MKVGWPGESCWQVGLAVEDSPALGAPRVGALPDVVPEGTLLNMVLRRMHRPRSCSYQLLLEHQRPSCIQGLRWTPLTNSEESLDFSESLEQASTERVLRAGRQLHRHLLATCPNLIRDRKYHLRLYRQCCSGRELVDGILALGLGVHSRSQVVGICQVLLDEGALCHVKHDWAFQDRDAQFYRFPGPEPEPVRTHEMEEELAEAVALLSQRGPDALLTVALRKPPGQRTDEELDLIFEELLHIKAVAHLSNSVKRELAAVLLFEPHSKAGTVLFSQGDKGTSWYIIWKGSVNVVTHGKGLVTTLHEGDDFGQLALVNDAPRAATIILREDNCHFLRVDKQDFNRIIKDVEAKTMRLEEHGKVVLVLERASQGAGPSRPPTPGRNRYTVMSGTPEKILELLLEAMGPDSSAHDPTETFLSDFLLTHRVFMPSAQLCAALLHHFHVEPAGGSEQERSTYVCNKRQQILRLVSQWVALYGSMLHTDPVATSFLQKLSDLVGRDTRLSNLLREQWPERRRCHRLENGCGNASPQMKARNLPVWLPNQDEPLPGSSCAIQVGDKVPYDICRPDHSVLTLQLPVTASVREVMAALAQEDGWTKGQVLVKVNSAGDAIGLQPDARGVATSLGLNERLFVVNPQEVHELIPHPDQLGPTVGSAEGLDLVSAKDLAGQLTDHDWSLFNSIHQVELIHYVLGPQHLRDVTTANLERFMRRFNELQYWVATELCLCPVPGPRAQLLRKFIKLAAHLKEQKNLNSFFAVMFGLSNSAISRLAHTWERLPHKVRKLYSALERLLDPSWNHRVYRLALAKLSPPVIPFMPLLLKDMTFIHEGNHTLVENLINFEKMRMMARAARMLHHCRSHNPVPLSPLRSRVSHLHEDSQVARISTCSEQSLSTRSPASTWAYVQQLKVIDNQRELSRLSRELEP

The test addresses Rap guanine nucleotide exchange factor 3 (Homo sapiens) (UniProt O95398). Put plainly: Counterscreen qHTS for antagonist of cAMP-regulated guanine nucleotide exchange factor 3 (EPAC1) (AID 1645888). The note with it: Rap1B-BODIPY-GDP nucleotide exchange, fluorescence; series mostly up to 154 µM. An excerpt: Assay Provider (PI): Xiaodong Cheng Ph.D. The University of Texas Medical Branch, […], TX MLPCN Grant: NS066510 In multi-cellular eukaryotic organisms, the effects of cAMP are transduced by two ubiquitously-expressed intracellular cAMP receptors, the classic protein kinase A/cAMP-dependent protein kinase (PKA/cAPK) and the more recently discovered exchange protein directly activated by cAMP/cAMP-regulated guanine nucleotide exchange factor (EPAC/cAMP-GEF). Both PKA and EPAC are ubiquitously expressed in all tissues, and an increase in intracellular cAMP levels will lead to the activation of both PKA and EPAC. Therefore, careful dissections of the individual role and relative contribution of EPAC and PKA within the overall cAMP signaling in various model systems are critical for further elucidating the mechanism of cAMP signaling. To date no EPAC-specific antagonists and agonist, as well as isoform-specific agonists have been reported, and developing EPAC-specific pharmacological probes to determine the physiological functions that EPAC play in the overall cAMP-mediated signaling remains a major challenge within the research field. Furthermore, identified regulators of EPAC may lead to new mechanism-based therapeutic strategies specifically targeting the EPAC / cAMP-signaling components as EPAC has been implicated to play important roles in major human pathological conditions such as diabetes, heart disease, and cancer. This qHTS will be used to screen the Molecular Libraries Small Molecule Repository (MLSMR) as a concentration-titration series using the NCGC unique quantitative screening (qHTS) platform to find activators for EPAC1. In addition, this assay will also be used as a counterscreen for the EPAC2 qHTS. This fluorescent based assay is developed and validated for EPAC1 that measures exchange using EPAC effector Rap1 complex with BODIPY-GDP, a GDP analog with a tethered fluorophores. Activators are identified by monitoring the change in fluorescence signal as the exchanged free BODIPY-GDP has a reduced fluorescence compared to Rap1-bound BODIPY-GDP. Increase in signal (activation) is the desired outcome for the EPAC1 agonist while no activity in this assay is desired for the EPAC2 agonist counterscreen. Reference: [1] de Rooij, J., Zwartkruis, F. J., Verheijen, M. H., Cool, R. H., Nijman, S. M., Wittinghofer, A., and Bos, J.L. (1998) Nature 396, 474-477. Kawasaki, H., Springett, G. M., Mochizuki, N., Toki, S., Nakaya, M., Matsuda, M., Housman, D. E., and Graybiel, A. M. (1998) Science 282, 2275-2279.
EPAC1 Counterscreen PROTOCOL TABLE SEQUENCE No. (e.g., 1, 2, 3, etc.); […] (e.g., Cells, Incubation, Reagent, etc.); VALUE and DESCRIPTION. 1. Reagent. 3 uL. [1x] 250 nM Rap1B-BODIPY-GDP, and 50 uM GDP. 2a. Compound. 23 nL. Control 6,572 uM cAMP (working concentration). 2b, 2c. Compound. 23 nL. Control activator and inhibitor; 234 - 30,000 uM cAMP and 16.4 - 10,000 uM. 2d. Compound. 46 nL. MLSMR follow-up library; 0.64 - 10,000 uM. 3. Time. 15 sec, 1000rpm. Centrifuge. 4. Time. 5 min. Incubation at room temperature. 5. Detector. Fluorescence. (Read 1), Ex/Em = 480 nm / 540 nm. 6. Time. 30 min. Incubation at room temperature. 7. Detector. Fluorescence. (Read 2), Ex/Em = 480 nm/ 540 nm. 8. Reagent. 1uL. Dispense either [4x] 10 uM cAMP or buffer. 9. Time. 15 sec, 1000 rpm. Centrifuge. 10. Time. 5 min. Incubation at room temperature. 11. Detector. Fluorescence. (Read 3), Ex/Em = 480 nm / 540 nm. 12. Time. 30 min. Incubation at room temperature. 13. Detector. Fluorescence. (Read 4), Ex/Em = 480 nm / 540 nm. NOTES (numbers refer to Sequence numbers above; values are from representative experiments) 1. Medium-binding black solid-bottom Greiner plates (789176-F). Dispense 3 uL of [1x] 250 nM Rap1B-BODIPY-GDP, and 50 uM GDP into columns 1 to 48. 2a. Control compound cAMP (6,572 uM, column 3, rows 1 to 32) single pin-transferred for a [final] of 50 uM. 2b. […]
For orientation: Counterscreens check selectivity or assay interference.
As for `COc1cccc(Cn2c(=O)c3ccccc3n3nc(C)cc23)c1`, the Potency entry was “inactive”.
Regarding `N=c1c(S(=O)(=O)c2ccc(Br)cc2)cc2c(=O)n3ccccc3nc2n1Cc1ccccc1`, the activity change, negative = inhibition was -6.58% [at 30.8 µM] (inactive).
With `O=C1C(O)=C(O)C(=O)c2ccccc21`, the Potency result is “inactive”.
`c1cncc(-c2nc(NCCCN3CCOCC3)c3c4c(sc3n2)CCC4)c1`: the Potency result is “inactive”.
In the case of `O=C(COC(=O)c1ccc([N+](=O)[O-])s1)NCc1ccccc1`, the Potency entry is “inactive”.
On the same count and under the same terms, next, `CCSc1nc(-c2ccccc2)nc2c1CCCC2`: “inactive”; `O=C(O)c1ccc(COc2ccccc2/C=C2\NC(=O)N(Cc3ccc(F)cc3)C2=O)cc1`: “inactive”.
For the molecule `CC(C)(C)NC(=O)NC(=O)CN1CCN(S(=O)(=O)c2ccc3c(c2)CCCC3)CC1`, the activity change, negative = inhibition was -44% [at 30.8 µM] (inactive).
The same measure, in the same setting: to `CCCN(CCC)C(=O)Cn1c(=O)c2sccc2n2c(=S)sc(-c3ccccc3)c12` belongs -19.9% [at 30.8 µM] (inactive).
For the molecule `C=CC[C@@H](Cc1ccc(F)cc1)C(=O)OC[C@@H]1CCCN1C(=O)[C@@H](CC=C)CC(=O)N(CCO)Cc1ccccc1`, the Potency entry was “inactive”.
Turning to `Brc1cc2c(cc1CSc1ncccn1)OCO2`, the activity change, negative = inhibition was -28.4% [at 30.8 µM] (inactive).
The same measure, in the same setting: next, `Cc1cccc(Cn2c(=O)oc3ccc(C)cc32)c1`: 0.42% [at 30.8 µM] (inactive).
Regarding `O=S(=O)(c1ccc2[nH]c3c(c2c1)CCCC3)N1CCCCC1`, the Potency entry was “inactive”.
On the same count and under the same terms, next, `COc1ccc(N2C(=O)CSC2c2ccccc2F)c(OC)c1` (stereo not given): “inactive”.
For the molecule `CCCC(=O)OC1CC(C)N(C(=O)c2ccccc2)c2ccc(C)cc21` (stereo not given), the activity change, negative = inhibition was -2.85% [at 30.8 µM] (inactive).
Turning to `Cc1cccc(Cn2c(-c3cccs3)nc3ccccc32)c1`, the Potency entry was “inactive”.
In the case of `COc1ccc(NC(=O)CN2CCN(c3c(C)cc(C)cc3C)CC2)cc1`, the activity change, negative = inhibition is 9.75% [at 30.8 µM] (inactive).
Take `CCOc1cccc(CNc2ccc(O)cc2)c1OCc1ccc(Cl)cc1Cl`: the Potency entry was “inactive”.
Regarding `CN(C)C(CNC(=O)c1cc(-c2ccco2)nc2ccccc12)c1ccccc1` (stereo not given), the activity change, negative = inhibition is -8.2% [at 30.8 µM] (inactive).
For the molecule `CCOc1ccccc1NC(=O)c1ccccc1-c1ccccc1`, the Potency entry is “inactive”.
On the same count and under the same terms, to `CCN(CC)CC#CC(OC)(c1ccccc1)c1ccccc1` belongs “inactive”; to `COc1cc(/C=C2/SC(=S)N(CC(=O)O)C2=O)ccc1OC(=O)c1cccs1`, “inactive”.
On the same count and under the same terms, next, `CCOc1cc(-c2ccc(OC(=O)c3ccccc3)c(OC)c2)cc(=O)c2c(C)oc(C)c12`: “inactive”.
Turning to `CC(NC(=O)/C(C#N)=C/c1ccc([N+](=O)[O-])o1)c1ccccc1` (stereo not given), the activity change, negative = inhibition is 20.7% [at 30.8 µM] (inactive).
Take `Cc1nn(C)c(C)c1N1C(=O)c2cccc3c(N)ccc(c23)C1=O`: the activity change, negative = inhibition is 353% [at 30.8 µM] (inactive).
For `CCOc1ccc(NC2c3ccccc3C(=O)N2Cc2ccco2)cc1` (stereo not given), the Potency result is “inactive”.
Regarding `CCOC(=O)C(C(C)C)C(N)Cc1ccc(F)cc1` (stereo not given), the Potency result was “inactive”.
As to `O=C(CSc1nnc(-c2ccco2)c(-c2ccco2)n1)c1ccccc1`, the Potency entry was “inactive”.
As to `COC(=O)c1ccc2nc(-c3ccccc3)c(Cc3cccc(F)c3)n2c1`, the activity change, negative = inhibition was 10% [at 30.8 µM] (inactive).
On to `CCN(CC)c1ccc2cc(C(C)=O)c(=O)oc2c1`, for which the Potency entry is “inactive”.
With `Cc1ccc(C(=O)Cc2ccccc2)c(O)c1`, the activity change, negative = inhibition is -3.71% [at 30.8 µM] (inactive).
As for `O=c1cc(-c2c(O)c3ccccc3n(Cc3ccccc3)c2=O)[nH][nH]1`, the Potency entry is “inactive”.
Consider `O=C(Nc1sc2c(c1C(=O)O)CCCC2)c1ccc(Cl)cc1`, for which the activity change, negative = inhibition is -8.59% [at 30.8 µM] (inactive).
Take `O=C(N/N=C/c1ccc(O)c(O)c1)C1c2ccccc2Oc2ccccc21`: the Potency result was “inactive”.
On the same count and under the same terms, next, `Cc1ccc(O)c(-c2n[nH]c3c2C(c2ccccc2F)N(Cc2ccco2)C3=O)c1` (stereo not given): “inactive”; `CNC(=O)N(C1=NCC(C)(C)S1)c1ccc(F)c(Cl)c1`: “inactive”; `Cc1cccc(NC(=O)CC2C(=O)OCCN2Cc2ccccc2)c1` (stereo not given): “inactive”.
Still for that read-out and setting: next, `CCc1nc2ccccc2c(C(=O)NCc2ccccc2)c1C`: “inactive”.
Turning to `Cc1ccc(C)c(NC(=O)CN(C)C(=O)c2ccccc2Cc2ccccc2)c1`, the Potency result was “inactive”.
Still for that read-out and setting: next, `CCOC(=O)c1c(CSc2ccccc2)n(C)c2cc(Br)c(OCC(O)CNC(CO)(CO)CO)cc12` (stereo not given): “inactive”.
